High-throughput results from PubChem.
In the library only some 9.2% were active in any assay of this set; here they are far more common.
ELG1 repair inh – blocks ELG1-dependent DNA repair in HEK293T cells. HEK293T ELG1-luciferase reporter, luminescence, 16 h; DNA damage induced by 5-fluorouridine. Potency, µM (series often up to 46.1 µM), for the others: at the top dose activity change, negative = inhibition, hits mostly inhibitors. actives 2.3% (n = 330,000). AID 504467; further: on the % scale 0 is the no-effect control and ±100 the full control effect; nearly all actives have a fitted effect of over 55% in size
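DMSO vehicle served as the neutral condition. Each well held 2,000 cells given 5-fluorouridine plus compound; after 16 hr at 37 °C/5% CO2, ONE-Glo was added and luciferase measured 30 min later.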
FLuc modulator – firefly luciferase modulation, counter-screen for miR-21 project; P08659; purified FLuc, Km substrates, luminescence inhibition; Potency, µM (series often up to 57.5 µM), without a hit: at the top dose activity change, negative = inhibition, usual class: inhibitors; actives 6.9% (n = 360,000);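 further: plate controls were vehicle for no effect and reference inhibitor for full effect; nearly all actives have a fitted effect of over 55% in size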
Target sequence (P08659 whole entry, looked up): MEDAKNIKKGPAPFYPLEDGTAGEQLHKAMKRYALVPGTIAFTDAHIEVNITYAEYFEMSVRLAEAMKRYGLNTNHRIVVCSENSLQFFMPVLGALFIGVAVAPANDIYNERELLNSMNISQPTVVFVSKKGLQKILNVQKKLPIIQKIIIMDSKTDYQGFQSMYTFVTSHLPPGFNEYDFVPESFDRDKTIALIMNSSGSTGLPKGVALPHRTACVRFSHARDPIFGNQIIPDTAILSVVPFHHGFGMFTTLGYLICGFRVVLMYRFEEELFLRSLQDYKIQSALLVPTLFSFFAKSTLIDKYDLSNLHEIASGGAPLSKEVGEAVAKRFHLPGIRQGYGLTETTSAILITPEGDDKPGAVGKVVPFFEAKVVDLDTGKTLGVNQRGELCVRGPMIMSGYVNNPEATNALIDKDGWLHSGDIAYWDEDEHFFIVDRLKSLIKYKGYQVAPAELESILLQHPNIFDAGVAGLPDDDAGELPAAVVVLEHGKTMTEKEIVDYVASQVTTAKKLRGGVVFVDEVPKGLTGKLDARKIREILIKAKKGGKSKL
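Purified P. pyralis luciferase (10nM final) with 10uM D-luciferin and 10uM ATP (Km levels) in 50mM Tris acetate pH 7.5, 10mM Mg acetate, 0.01% Tween-20, 0.05% BSA; qHTS 6-point titration, ~60 µM downward; luminescence read.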
SMN2 splice enh – SMN2 splice variant enhancement | HEK293 SMN2-luciferase splicing reporter, luminescence, 30-36 h | Potency, µM (doses to about 46.1 µM), without a hit: top-dose activity change, positive = activation, hits mostly activators | actives 2.8% (n = 210,000) | AID 1458; further: % of control where 0% means no effect; nearly all actives have a fitted effect of over 55% in size
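HEK293 cells carry an SMN2 minigene-luciferase reporter in which exon 7 inclusion puts luciferase in frame. Cells were seeded at 2000 cells/well, attached for 10-12 hours, then exposed to compounds for 30-36 hours at 37C before ONE-Glo luminescence.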
Rab9 prom act – activators of Rab9 promoter; Huh7 Rab9 promoter-luciferase reporter, luminescence, 24 h; Potency, µM (doses to about 9.22 µM), for the others: top-dose activation, negative = inhibition, hits mostly activators; actives 2.8% (n = 320,000); further: % of control where 0% means no effect; nearly all actives have a fitted effect of over 60% in size
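Promoter activation is measured as luciferase luminescence in Huh7 cells stably transfected with a Rab9 promoter–luciferase construct, following 24 h compound exposure at 37 °C and 10 min reagent incubation at ambient temperature.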
ELG1 genotoxic – induces genotoxicity in HEK293T cells with luciferase-tagged ELG1. Potency, µM (series often up to 46 µM), for the others: at the top dose activity change, positive = activation, usual class: activators. AID 504466. actives 1.3% (n = 330,000). HEK293T ELG1-luciferase reporter, luminescence, 16 h; further: % of control where 0% means no effect; nearly all actives have a fitted effect of over 60% in size
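Step 1: seed 2,000 HEK293T ELG1-luciferase cells per well. Step 2: add compound or DMSO, incubate 16 hr at 37 °C. Step 3: ONE-Glo, 30 min at room temperature, read luminescence.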
NPC1 prom act – NPC1 promoter activation; Huh7 NPC1 promoter luciferase reporter, 24 h; Potency, µM (doses to about 9.22 µM), for the others: top-dose activation, most hits filed as activators; actives 2.4% (n = 320,000); further: % of control where 0% means no effect; nearly all actives have a fitted effect of over 60% in size
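Readout is luciferase luminescence, reflecting NPC1 promoter activation in stably transfected Huh7 cells after 24 h compound exposure at 37 °C in reduced-serum medium with 10% FBS.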
* marks the source's active call; other numbers are inactive results; u = inconclusive; x = no result given; [ ] = remark or other dose. The call rests on the fitted dose curve; in most records, active means well fitted curve in the direction sought with a large enough effect; inconclusive means small, poorly fitted or top-dose-only effect, or another doubt; inactive means no such curve, though single readings can be large; an effect the other way counts as inactive or inconclusive. Potency means the concentration at half of the fitted maximal effect.

SMILES | ELG1 repair inh | FLuc modulator | SMN2 splice enh | Rab9 prom act | ELG1 genotoxic | NPC1 prom act
CC(=O)Nc1nc2c(C)cc(NC(=O)C3CCCCC3)cc2s1 | u | x | x | 1.8µM* | u | 2.2µM*
Cc1oc2c(c(C)cc3oc(=O)c(CC(=O)NCCc4ccc(Cl)cc4)c(C)c32)c1C | x | -7% | -3% | x | x | x
c1ccc2c(c1)Cc1cc3ccccc3nc1-2 | u | 0.95µM* | 4µM* | 0.4µM* | 3.7µM* | 1.3µM*
CC(C)c1ccc(OCC(=O)Nc2cccc(C(=O)Nc3ccccc3C(=O)O)c2)cc1 | -11% | 21µM* | 14% | -4% | 2% | 0%
CCN(CC)S(=O)(=O)c1ccc(Nc2ccc(-c3ccc4c(c3)OCCO4)nn2)cc1 | u | 11µM* | -14% | 18% | 8% | -6%
Clc1ccccc1/C=C/c1nc(-c2ccccn2)no1 | u | 0.11µM* | x | u | u | 0.22µM*
CCC(=O)N1c2ccccc2CC1C(=O)NCCN1CCN(c2cccc(C(F)(F)F)c2)CC1 (centres undefined) | x | 0% | x | x | x | x
Cc1nc2ccc(CCO)cc2s1 | 17% | -13% | 0% | -4% | 3% | -2%
c1ccc2c(c1)NC1(CCCC1)n1c-2nc2ccccc21 | u | 19µM* | 11% | 2% | 2% | 29%
COC1CCN(Cc2cn(Cc3ccccc3)nc2-c2cc3ccccc3o2)CC1 | 21µM* | -2% | x | 2% | -5% | 0%
C=CCNc1nc(Nc2ccc(-c3nc4ccccc4o3)cc2)nc(N2CCOCC2)n1 | 15µM* | -3% | -10% | -1% | -3% | -3%
O=C(c1cc(-c2ccccc2)nc2ccccc12)N1CCCC1 | 8% | u | x | -1% | -6% | 2%
COc1cccc(NC(=S)NN=C2CCCCCC2)c1 | u | 8.5µM* | 14µM* | 3.2µM* | u | 3.5µM*
CN(c1ccccc1C(=O)N1CCN(Cc2ccc3c(c2)OCO3)CC1)S(C)(=O)=O | -3% | 1% | -9% | 1% | 15% | -2%
CC1CCc2sc(C(=O)NCC3CCCO3)cc2C1 (centres undefined) | u | 11µM* | x | 4µM* | u | 2.8µM*
Cc1ccc(C)c(N2CCN(c3cnn(-c4nc5ccccc5s4)c(=O)c3Cl)CC2)c1 | u | 6.7µM* | u | 1.6µM* | 18µM* | 2.2µM*
Cn1c(N)c(C(=O)Nc2ccc3ccccc3c2)sc1=S | u | u | u | 2.2µM* | u | 1.8µM*
O=C(Nc1cccc(F)c1)c1ccccc1 | u | u | 2% | u | 9% | u
O=C(Nc1ccc(N2CCCC2)cc1)c1cccc(F)c1 | u | 1.3µM* | 0.63µM* | 0.32µM* | 0.37µM* | 0.35µM*
O=c1c(Cl)c(Nc2cccc(Cl)c2)cnn1-c1nc2ccccc2s1 | u | 4.8µM* | 10µM* | u | u | u
CCc1c(C)nc(Nc2nc(C)c3ccc(OC)cc3n2)[nH]c1=O | u | u | -23% | u | u | 16%
COc1ccc(C(=O)NNC(=O)C(=O)Nc2ccc(C)cc2)cc1 | 2% | 8% | x | -1% | 3% | -6%
N#Cc1ccccc1CSc1nc(N)cc(N)n1 | -1% | -12% | x | 10% | -2% | 1%
CCOC(=O)c1ccc(NC(=S)N2CCSC2c2ccc(Br)cc2)cc1 (centres undefined) | 16% | -3% | 2% | 2% | 6% | 1%
O=C(Nc1ccc(Nc2ccccc2)cc1)c1cccc(F)c1 | u | 13µM* | x | 4.5µM* | u | u
SMILES | ELG1 repair inh | FLuc modulator | SMN2 splice enh | Rab9 prom act | ELG1 genotoxic | NPC1 prom act
CCC(C)Cn1c(/C=C/c2ccccc2)nc2ccccc21 (centres undefined) | x | 6.7µM* | 23% | x | x | x
Fc1ccc(-c2nc3n(n2)Cc2ccccc2-3)cc1 | u | 0.6µM* | 2.8µM* | u | 0.41µM* | u
CCOC(=O)N1CCN(S(=O)(=O)N2CCCC(C(=O)NCCc3ccc(OC)c(OC)c3)C2)CC1 (centres undefined) | u | 0% | x | -4% | -2% | -2%
CCOC(=O)c1c(C)c(-c2ccccc2)n(CC(=O)NCc2cccc(OC)c2)c1C | x | -2% | 5% | x | x | x
CC(C)N(C(=O)Cc1ccccc1[N+](=O)[O-])C(C)C | -14% | -2% | -3% | 2% | -4% | -1%
Cc1nc(-c2cccc(NC(=O)c3ccc(Br)o3)c2)cs1 | 11% | u | x | -2% | -11% | 12%
Cc1cc2[nH]c(=O)c(=O)[nH]c2cc1S(=O)(=O)Nc1ccccc1F | 13% | -4% | x | 7% | -7% | -4%
CCN(CC)C(=O)c1c(Cl)nc(C)c([N+](=O)[O-])c1C | 19% | -1% | 15% | 0% | -11% | 1%
Cc1csc(NC(=O)c2cccc(C)c2C)n1 | u | 15µM* | x | 2.8µM* | u | 3.2µM*
O=C(c1ccccc1)c1ccc(N2CCCC2)cc1 | u | 6.7µM* | 25µM* | 2.5µM* | 3.7µM* | 3.2µM*
Cn1nccc1C(=O)N1CCN(c2ccccc2F)CC1 | 1% | 1% | x | 15% | -7% | 4%
CN(C)S(=O)(=O)c1ccc(C(=O)Oc2ccccc2)cc1 | 0% | -5% | u | -2% | 1% | -2%
CC(/C=N/NC(=O)c1c(Br)cnn1C)=C\c1ccccc1 | u | 17µM* | 14% | 17% | 8% | 23%
COc1ccc(N(C)C(=O)c2cc3c(s2)-c2ccc(Cl)cc2S(=O)(=O)C3)c(OC)c1 | 21µM* | -1% | x | -8% | -4%[9.26 µM] | -15%
C/C(=N\NC(=O)c1nn(C)c(C)c1Br)c1cccc(NC(=O)c2ccoc2C)c1 | u | 2.4µM* | 9% | u | 16% | 26%
CCC(=O)NNC(=O)CCC(=O)Nc1ccccc1 | u | -3% | u | -1% | 2% | -2%
O=C(CN1CCOCC1)Nc1nc(-c2ccc3c(c2)CCN3S(=O)(=O)c2ccccc2)cs1 | u | -6% | -52% | -10% | -10% | -2%
O=C(Nc1cc(Cl)cc(Cl)c1)c1cc(S(=O)(=O)NC2CCCC2)ccc1F | x | 2% | x | x | x | x
Cc1ccc(N2C(=O)[C@@H]3C(C(=O)C(c4ccccc4)c4ccccc4)=NN[C@@H]3C2=O)cc1 | 1% | 4% | -4% | 2% | 3% | -1%
